According to the supplement of paper PMC6555819:

Each sequence was assayed on VDR:RXRa (NR concentration 270 nM, RXRa partner concentration 90 nM) (assay: PBM binding z-score (relative to random genomic background probes); higher = stronger binding; sequences stand for … in GC…GCGATTGACAGCGTAGAATGAAGG).
Method: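 Protein-binding microarray (Agilent 4x180K custom design, double-stranded 60-nt probes: 5' GC cap, 34-nt variable region, 24-nt constant primer region; full probe sequence given). Purified or IVT nuclear receptor:RXRα heterodimers (3:1 NR:RXRα, mostly 270:90 nM) or homodimers were incubated for 1 h in PBS with 2% milk and no ligand, then detected with Alexa488 antibodies. Fluorescence from o1-orientation probes (~5 replicates averaged) was converted to z-scores against 500 random hg19 background probes. Variable regions are seed direct-repeat (DR0–DR5) sites, all their single-nucleotide variants and half-site ablations.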

Sequence	PBM binding z-score
ATACGTAGGTTAAGGGTCATTCAGGTTGGTTCGC	5.82
CCTTACGGGTCAAGAGGTTATAGCACGACGAGCG	4.09
ATCGAAAGGTCGACGAAGTGAGTATACACCGTTT	2.27
CCTAATAGTTGACCATAAGGGCAACCGAAGCTCG	0.926
CCTATTAGTTGACCATAAGCGCAACCGAAGCTCG	1.05
CTCGAAAGGTCGGTTGTGGTGAGTATACGGATAA	1.05
TCTATTAGTTGATTAGGGCAACCCAAACAGCGGA	0.694
CCGACTGGGGCATAAGGTTACCAAAAGCCAGCCC	0.198
ATCTCTAGGTAATGTTCAGTGAAAGATCGATAGA	0.188
TCGAGTAGGTTACCAATGCGGCATTCAGCTTTCT	-0.196
ATCTCTAGGTAAAGTGCAGTGAAAGATCGATAGA	0.146
TTACCAAGGTGAAGATCGTTGATCCCTCTGTAGA	-0.031
ATATGTAGGTTATCGGGGCATTCAGTTTGCGCAT	2.27
AATACAGGGTTATCGTAGGCCAGAGTACGCACAG	1.61
ATCGAAAGGTCGACGTGAGTATAGAGAAAGGGAA	2.53
ACGATTAGTTGAGACGAGGGCAACCGATAGGTTG	0.249
CTCGAAAGGTCGTGCTCAGGTGTGTATACCAAAC	3.31
GCTAGCAGGCCATTTGGGTCAGTCAATGACGGGC	0.157
ATATGTAGGTTAAGAGTCATTCAGGTTGGTTCGC	1.6
ACAGAAAGGTGATGAAGGTAACTCAGGCTATCAT	1.2

Sequence	PBM binding z-score
TATCCTAGGTCATGGGCCAGTATACCACGCGAAC	2.75
CGAACTAGCTCATTGACAGGACAGTGAATAGTAA	-0.486
CCTTACGGGTCAAGGGTATAGCACGGGTGGTACG	3.22
TCTATTAGTTGATGAGGGCAACCGAAACAGCGGA	1.15
CGTCCAAGGTCAGAAGGTCAGTGAAAGCGACGTG	4.14
TTACCAAGGTGAAAGTTCGTTGATGCACGCCTTG	2.12
ATATGTAGGTTACATCCGCGTCATTCAGGCTATG	0.515
CGAACTAGGTCAAGGAGAGTGAATCTCCGCACGC	1.33
ATATGTAGGTTAAGGTTCATTCAGGTTGGTTCGC	5.06
CATACTAGGTCAAGAGGTCAAAGTCCGCTTCCCG	6.01
TCTGCTAGGGCAGTTGGTCAGCTAACGAGCTGCC	-0.663
GCTTGTAGAACAAGGTTAAGAAAGACTAAGCTAA	0.106
TGTCAAAGTTCAAAGGTAACTTAAGTATCCACAC	5.09
TTGCCTAGGTCATGCGGGCCAGTATAGTGTCGGC	2.8
CGTCCAAGGTCAGAGAGGTCAGTAAATGCCGAGT	7.22
ATATGTAGGTTACACCCGGGTCATTCAGGCTATG	4.27
CTCGAAATGTCGTGCTCAGGTGAGTATACCAAAC	0.0153
TCTTGTAGATCAATAGACGTTAAGAAAGTGCGCT	0.326
ATCTCCAGGTAAAGATAGTTCAGTGAATGCAAAT	0.845
CGTTCAAGGTCAGCAGGTCAGTGAAAGCGACGTG	4.25
